Records with an inconclusive call do not appear. Activity calls are given as the source filed them. The call rests on the fitted dose curve; in most records, active means well fitted inhibition curve with a large enough effect; inconclusive means small, poorly fitted or top-dose-only effect; inactive means no such curve, though single readings can be large or run the other way.
What follows are compounds tested against Retinaldehyde dehydrogenase 3 (Homo sapiens) (UniProt P47895) (assay: qHTS for Inhibitors of the Aldehyde Dehydrogenase Family (ALDH1A3) Primary screen (AID 2061315;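 further: plate controls were DMSO vehicle for no effect and reference inhibitor for full effect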)). Details: ALDH inhibition qHTS; series mostly up to 56 µM; activity change, negative = inhibition: at the top concentration.

| SMILES | activity change, negative = inhibition |
| --- | --- |
| CCOc1ccc(NC(=O)Nc2ccc(-c3nc4ccccc4[nH]3)cc2)cc1 | 10.7% (inactive) |
| CCCCNc1nc(C)nc2c1nc(-c1ccccc1)n2CCCCN(CC)CC | 13.1% (inactive) |
| O=C(CSc1nnc(-c2cccc(S(=O)(=O)N3CCCC3)c2)n1-c1ccccc1)Nc1ccccc1 | 9.34% (inactive) |
| N#Cc1ccccc1-c1csc(N2CCC(C(N)=O)CC2)n1 | -16.4% (inactive) |
| COC(=O)c1ccc(Cn2ncc3c4sc(C)cc4n(C)c3c2=O)cc1 | 7.69% (inactive) |
| COc1cccc(-c2nnc3n2N=C(c2ccccc2OC)CS3)c1 | 9.6% (inactive) |
| N#Cc1ccc(-c2ccc(NC(=O)c3cccs3)cn2)cc1 | 12.8% (inactive) |
| Cc1c(C(=O)NCC2CCCO2)[nH]c2c1C(=O)CC(c1ccco1)C2 (stereo not drawn) | -9.63% (inactive) |
| Cc1cccc(CNc2ccnc(-c3ccccc3F)n2)c1 | 0.641% (inactive) |
| O=C(NCCc1nc2ccccc2n1CCOc1ccc(C(F)(F)F)cc1)C1CCCCC1 | -0.0523% (inactive) |
| Cn1ncc(Cl)c1C1N=C(Nc2nc3ccccc3o2)NC2=C1C(=O)CCC2 (stereo not drawn) | 25.9% (inactive) |
| c1csc(CNc2ncnc3ccc(-c4ccc5c(c4)OCO5)cc23)n1 | 7.43% (inactive) |
| O=[S+]([O-])(c1c(F)cccc1F)N1CCN([S+](=O)([O-])c2cccc3nonc23)CC1 | 0.618% (inactive) |
| CCc1ccccc1-c1nc(NCc2ccc(-c3cccnc3)cc2)c2ccccc2n1 | -20.2% (inactive) |
| Cc1ccnc(NC(=S)Nc2cccc(C(F)(F)F)c2)c1 | 45% (inactive) |
| Cc1nc(Nc2nc3ccccc3o2)nc2c1CCCC2 | 5.99% (inactive) |
| Cc1cnccc1-c1nc(Nc2ccc(F)c(F)c2)c2ccccc2n1 | -6.72% (inactive) |
| CCOc1ccccc1-c1nnc2n1N=C(c1c(OC)cccc1OC)CS2 | 6.44% (inactive) |
